From paper PMC11006913

Key:
Experiment in all cases: PBM; 200 nM protein, PBS
Conditions in all cases: dsDNA, one strand shown
SHOX [1] = target: SHOX (Homo sapiens, UniProt O15266 103-189)
ALX3 [2] = target: ALX3 (Homo sapiens, UniProt O95076 139-225, N203Q)
HOXD13 [3] = target: HOXD13 (Homo sapiens, UniProt P35453 263-343, T313R)
HOXC9 = HOXC9 (Homo sapiens, UniProt P31274 178-260, R222W)
ALX3 [4] = target: ALX3 (Homo sapiens, UniProt O95076 139-225, N203S)
SHOX [5] = target: SHOX (Homo sapiens, UniProt O15266 103-189, R173C)
Sequence of SHOX (Homo sapiens, UniProt O15266 103-189, R173C) (O15266 103-189 R173C): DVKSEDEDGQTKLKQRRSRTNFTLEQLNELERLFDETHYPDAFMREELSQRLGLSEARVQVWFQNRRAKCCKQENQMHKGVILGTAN

HOXD13 [6] = target: HOXD13 (Homo sapiens, UniProt P35453 263-343)
Sequence of HOXD13 (Homo sapiens, UniProt P35453 263-343) (P35453 263-343): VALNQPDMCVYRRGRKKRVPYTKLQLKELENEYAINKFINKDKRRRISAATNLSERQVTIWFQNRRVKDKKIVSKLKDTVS

HOXC10 = HOXC10 (Homo sapiens, UniProt Q9NYD6 254-340, K271E)
Sequence of HOXC10 (Q9NYD6 254-340 K271E): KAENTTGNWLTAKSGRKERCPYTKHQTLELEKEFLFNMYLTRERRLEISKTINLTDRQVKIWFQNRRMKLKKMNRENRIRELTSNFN

HOXD13 [7] = target: HOXD13 (Homo sapiens, UniProt P35453 263-343, T313A)
Sequence of HOXD13 (Homo sapiens, UniProt P35453 263-343, T313A) (P35453 263-343 T313A): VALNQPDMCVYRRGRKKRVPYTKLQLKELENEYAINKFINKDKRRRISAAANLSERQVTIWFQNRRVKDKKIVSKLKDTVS

ALX3 [8] = target: ALX3 (Homo sapiens, UniProt O95076 139-225)
Sequence of ALX3 (Homo sapiens, UniProt O95076 139-225) (O95076 139-225): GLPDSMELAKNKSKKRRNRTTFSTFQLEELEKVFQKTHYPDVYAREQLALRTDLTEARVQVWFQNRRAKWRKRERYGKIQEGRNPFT

ALX3 [9] = target: ALX3 (Homo sapiens, UniProt O95076 139-225, L168Q)
Sequence of ALX3 (Homo sapiens, UniProt O95076 139-225, L168Q) (O95076 139-225 L168Q): as the sequence (O95076 139-225) above, with L30Q counted along it

ALX3 [10] = target: ALX3 (Homo sapiens, UniProt O95076 139-225, L168V)
Sequence of ALX3 (Homo sapiens, UniProt O95076 139-225, L168V) (O95076 139-225 L168V): as the sequence (O95076 139-225) above, with L30V counted along it

VAX1 [11] = target: VAX1 (Homo sapiens, UniProt Q5SQQ9 86-172)
Sequence of VAX1 (Homo sapiens, UniProt Q5SQQ9 86-172) (Q5SQQ9 86-172): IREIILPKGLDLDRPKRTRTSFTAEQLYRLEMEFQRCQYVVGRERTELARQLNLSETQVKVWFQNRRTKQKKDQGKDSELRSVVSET

VAX1 [12] = target: VAX1 (Homo sapiens, UniProt Q5SQQ9 86-172, T142I)
Sequence of VAX1 (Homo sapiens, UniProt Q5SQQ9 86-172, T142I) (Q5SQQ9 86-172 T142I): as the sequence (Q5SQQ9 86-172) above, with T57I counted along it

VAX1 [13] = target: VAX1 (Homo sapiens, UniProt Q5SQQ9 86-172, K157R)
Sequence of VAX1 (Homo sapiens, UniProt Q5SQQ9 86-172, K157R) (Q5SQQ9 86-172 K157R): as the sequence (Q5SQQ9 86-172) above, with K72R counted along it

ALX1 [14] = target: ALX1 (Homo sapiens, UniProt Q15699 118-204, L144V)
Sequence of ALX1 (Homo sapiens, UniProt Q15699 118-204, L144V) (Q15699 118-204 L144V): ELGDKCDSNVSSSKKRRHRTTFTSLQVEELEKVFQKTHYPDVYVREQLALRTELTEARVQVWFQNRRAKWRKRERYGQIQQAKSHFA

ALX1 [15] = target: ALX1 (Homo sapiens, UniProt Q15699 118-204, L144R)
Sequence of ALX1 (Homo sapiens, UniProt Q15699 118-204, L144R) (Q15699 118-204 L144R): as the sequence (Q15699 118-204 L144V) above, with V27R counted along it

ALX1 [16] = target: ALX1 (Homo sapiens, UniProt Q15699 118-204)
Sequence of ALX1 (Homo sapiens, UniProt Q15699 118-204) (Q15699 118-204): as the sequence (Q15699 118-204 L144V) above, with V27L counted along it

Sequence of ALX3 (Homo sapiens, UniProt O95076 139-225, N203Q) (O95076 139-225 N203Q): as the sequence (O95076 139-225) above, with N65Q counted along it
Sequence of SHOX (Homo sapiens, UniProt O15266 103-189) (O15266 103-189): as the sequence (O15266 103-189 R173C) above, with C71R counted along it
Sequence of ALX3 (Homo sapiens, UniProt O95076 139-225, N203S) (O95076 139-225 N203S): as the sequence (O95076 139-225) above, with N65S counted along it
Sequence of HOXD13 (Homo sapiens, UniProt P35453 263-343, T313R) (P35453 263-343 T313R): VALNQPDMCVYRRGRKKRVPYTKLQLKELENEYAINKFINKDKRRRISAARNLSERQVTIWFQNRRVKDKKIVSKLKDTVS
Sequence of HOXC9 (P31274 178-260 R222W): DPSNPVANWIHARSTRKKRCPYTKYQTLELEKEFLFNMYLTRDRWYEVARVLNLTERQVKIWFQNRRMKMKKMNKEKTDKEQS

Sequence: ATATTAAA
- binding signal (SHOX [1]): 9.92 upbm affinity estimate (log intensity, higher = more binding, comparable within an allelic series)
- binding signal (ALX3 [2]): 8.59 upbm affinity estimate (log intensity, higher = more binding, comparable within an allelic series)
- binding signal (HOXD13 [3]): 10.7 upbm affinity estimate (log intensity, higher = more binding, comparable within an allelic series)
- binding signal (HOXC9): 11.1 upbm affinity estimate (log intensity, higher = more binding, comparable within an allelic series)
- binding signal (ALX3 [4]): 8.68 upbm affinity estimate (log intensity, higher = more binding, comparable within an allelic series)

Sequence: CCTGAGAG
- binding signal (SHOX [1]): 7.19 upbm affinity estimate (log intensity, higher = more binding, comparable within an allelic series)
- binding signal (SHOX [5]): 7.25 upbm affinity estimate (log intensity, higher = more binding, comparable within an allelic series)

Sequence: CCAGTTTA
- binding signal (SHOX [1]): 8.2 upbm affinity estimate (log intensity, higher = more binding, comparable within an allelic series)
- binding signal (SHOX [5]): 7.55 upbm affinity estimate (log intensity, higher = more binding, comparable within an allelic series)

Sequence: AGTTTATG
- binding signal (SHOX [1]): 8.25 upbm affinity estimate (log intensity, higher = more binding, comparable within an allelic series)
- binding signal (HOXD13 [3]): 10.7 upbm affinity estimate (log intensity, higher = more binding, comparable within an allelic series)
- binding signal (HOXD13 [6]): 11.9 upbm affinity estimate (log intensity, higher = more binding, comparable within an allelic series)
- binding signal (HOXC10): 11.1 upbm affinity estimate (log intensity, higher = more binding, comparable within an allelic series)
- binding signal (HOXD13 [7]): 11.5 upbm affinity estimate (log intensity, higher = more binding, comparable within an allelic series)

Sequence: CCGAAGCG
- binding signal (SHOX [1]): 7.16 upbm affinity estimate (log intensity, higher = more binding, comparable within an allelic series)
- binding signal (SHOX [5]): 7.24 upbm affinity estimate (log intensity, higher = more binding, comparable within an allelic series)

Sequence: CCCAGCGC
- binding signal (SHOX [1]): 7.21 upbm affinity estimate (log intensity, higher = more binding, comparable within an allelic series)
- binding signal (HOXD13 [3]): 9.41 upbm affinity estimate (log intensity, higher = more binding, comparable within an allelic series)
- binding signal (SHOX [5]): 7.13 upbm affinity estimate (log intensity, higher = more binding, comparable within an allelic series)
- binding signal (HOXD13 [6]): 9.38 upbm affinity estimate (log intensity, higher = more binding, comparable within an allelic series)
- binding signal (HOXD13 [7]): 9.56 upbm affinity estimate (log intensity, higher = more binding, comparable within an allelic series)

Sequence: CCCTCCTC
- binding signal (SHOX [1]): 7.26 upbm affinity estimate (log intensity, higher = more binding, comparable within an allelic series)
- binding signal (SHOX [5]): 7.13 upbm affinity estimate (log intensity, higher = more binding, comparable within an allelic series)

Sequence: GCGGCGGA
- binding signal (SHOX [1]): 7.1 upbm affinity estimate (log intensity, higher = more binding, comparable within an allelic series)
- binding signal (SHOX [5]): 7.11 upbm affinity estimate (log intensity, higher = more binding, comparable within an allelic series)

Sequence: CCGGCGTC
- binding signal (SHOX [1]): 7.01 upbm affinity estimate (log intensity, higher = more binding, comparable within an allelic series)
- binding signal (SHOX [5]): 7.17 upbm affinity estimate (log intensity, higher = more binding, comparable within an allelic series)

Sequence: CAACCAGC
- binding signal (SHOX [1]): 7.2 upbm affinity estimate (log intensity, higher = more binding, comparable within an allelic series)
- binding signal (SHOX [5]): 7.18 upbm affinity estimate (log intensity, higher = more binding, comparable within an allelic series)

Sequence: GCCAGGGA
- binding signal (SHOX [1]): 7.22 upbm affinity estimate (log intensity, higher = more binding, comparable within an allelic series)
- binding signal (SHOX [5]): 7.13 upbm affinity estimate (log intensity, higher = more binding, comparable within an allelic series)

Sequence: CCTGGGGC
- binding signal (SHOX [1]): 7.08 upbm affinity estimate (log intensity, higher = more binding, comparable within an allelic series)
- binding signal (ALX3 [2]): 7.67 upbm affinity estimate (log intensity, higher = more binding, comparable within an allelic series)
- binding signal (SHOX [5]): 7.09 upbm affinity estimate (log intensity, higher = more binding, comparable within an allelic series)
- binding signal (ALX3 [8]): 7.69 upbm affinity estimate (log intensity, higher = more binding, comparable within an allelic series)
- binding signal (ALX3 [9]): 7.69 upbm affinity estimate (log intensity, higher = more binding, comparable within an allelic series)
- binding signal (ALX3 [10]): 7.65 upbm affinity estimate (log intensity, higher = more binding, comparable within an allelic series)
- binding signal (ALX3 [4]): 7.61 upbm affinity estimate (log intensity, higher = more binding, comparable within an allelic series)

Sequence: GGCCCAGA
- binding signal (SHOX [1]): 7.17 upbm affinity estimate (log intensity, higher = more binding, comparable within an allelic series)
- binding signal (SHOX [5]): 7.12 upbm affinity estimate (log intensity, higher = more binding, comparable within an allelic series)

Sequence: CGGCCTGA
- binding signal (SHOX [1]): 7.33 upbm affinity estimate (log intensity, higher = more binding, comparable within an allelic series)
- binding signal (SHOX [5]): 7.17 upbm affinity estimate (log intensity, higher = more binding, comparable within an allelic series)

Sequence: GGACGTCC
- binding signal (SHOX [1]): 7.52 upbm affinity estimate (log intensity, higher = more binding, comparable within an allelic series)
- binding signal (ALX3 [2]): 7.88 upbm affinity estimate (log intensity, higher = more binding, comparable within an allelic series)
- binding signal (SHOX [5]): 7.3 upbm affinity estimate (log intensity, higher = more binding, comparable within an allelic series)
- binding signal (ALX3 [8]): 7.9 upbm affinity estimate (log intensity, higher = more binding, comparable within an allelic series)
- binding signal (VAX1 [11]): 7.88 upbm affinity estimate (log intensity, higher = more binding, comparable within an allelic series)
- binding signal (ALX3 [9]): 7.79 upbm affinity estimate (log intensity, higher = more binding, comparable within an allelic series)
- binding signal (ALX3 [10]): 7.85 upbm affinity estimate (log intensity, higher = more binding, comparable within an allelic series)
- binding signal (VAX1 [12]): 7.46 upbm affinity estimate (log intensity, higher = more binding, comparable within an allelic series)
- binding signal (ALX3 [4]): 7.79 upbm affinity estimate (log intensity, higher = more binding, comparable within an allelic series)
- binding signal (VAX1 [13]): 7.64 upbm affinity estimate (log intensity, higher = more binding, comparable within an allelic series)

Sequence: CCCGGGGC
- binding signal (SHOX [1]): 7.23 upbm affinity estimate (log intensity, higher = more binding, comparable within an allelic series)
- binding signal (SHOX [5]): 7.07 upbm affinity estimate (log intensity, higher = more binding, comparable within an allelic series)

Sequence: CCTCGGAG
- binding signal (SHOX [1]): 7.14 upbm affinity estimate (log intensity, higher = more binding, comparable within an allelic series)
- binding signal (SHOX [5]): 7.17 upbm affinity estimate (log intensity, higher = more binding, comparable within an allelic series)

Sequence: CGGCCTCC
- binding signal (SHOX [1]): 6.98 upbm affinity estimate (log intensity, higher = more binding, comparable within an allelic series)
- binding signal (SHOX [5]): 7.08 upbm affinity estimate (log intensity, higher = more binding, comparable within an allelic series)

Sequence: CGCAGCCG
- binding signal (SHOX [1]): 7.02 upbm affinity estimate (log intensity, higher = more binding, comparable within an allelic series)
- binding signal (SHOX [5]): 7.12 upbm affinity estimate (log intensity, higher = more binding, comparable within an allelic series)

Sequence: CAGCCGCG
- binding signal (SHOX [1]): 7.08 upbm affinity estimate (log intensity, higher = more binding, comparable within an allelic series)
- binding signal (ALX1 [14]): 6.48 upbm affinity estimate (log intensity, higher = more binding, comparable within an allelic series)
- binding signal (ALX3 [2]): 7.74 upbm affinity estimate (log intensity, higher = more binding, comparable within an allelic series)
- binding signal (SHOX [5]): 7.07 upbm affinity estimate (log intensity, higher = more binding, comparable within an allelic series)
- binding signal (ALX1 [15]): 6.44 upbm affinity estimate (log intensity, higher = more binding, comparable within an allelic series)
- binding signal (ALX3 [8]): 7.7 upbm affinity estimate (log intensity, higher = more binding, comparable within an allelic series)
- binding signal (VAX1 [11]): 7 upbm affinity estimate (log intensity, higher = more binding, comparable within an allelic series)
- binding signal (ALX3 [9]): 7.68 upbm affinity estimate (log intensity, higher = more binding, comparable within an allelic series)
- binding signal (ALX3 [10]): 7.67 upbm affinity estimate (log intensity, higher = more binding, comparable within an allelic series)
- binding signal (VAX1 [12]): 7.24 upbm affinity estimate (log intensity, higher = more binding, comparable within an allelic series)
- binding signal (ALX1 [16]): 6.47 upbm affinity estimate (log intensity, higher = more binding, comparable within an allelic series)
- binding signal (ALX3 [4]): 7.74 upbm affinity estimate (log intensity, higher = more binding, comparable within an allelic series)
- binding signal (VAX1 [13]): 7.13 upbm affinity estimate (log intensity, higher = more binding, comparable within an allelic series)
